# Luc counter – Kinase-Glo luciferase inhibition (counter-screen); Kinase-Glo luciferase, ATP luminescence, 8 min; Q27757; actives 0.28% (n = 200,000); Potency, µM (series often up to 38.3 µM), for the others: at the highest dose activity change, negative = inhibition, most hits filed as inhibitors; note: % is set by controls: 0 for no effect and ±100 for the full control effect; nearly all actives have a fitted effect of over 60% in size
#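 Light output from Kinase-Glo luciferase with luciferin and 10 uM ATP in 50 mM imidazole pH 7.2, KCl, MgCl2, Tween 20, BSA; compound pin-delivered, 8-min ambient incubation, then luminescence read.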
# Rab9 prom act – activators of Rab9 promoter; actives 2.8% (n = 320,000); AID 485297; Huh7 Rab9 promoter-luciferase reporter, luminescence, 24 h; Potency, µM (top dose mostly 9.22 µM), without a hit: at the highest dose activation, negative = inhibition, most hits filed as activators; note: % of control where 0% means no effect; nearly all actives have a fitted effect of over 60% in size
#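 Huh7 cells stably carrying a Rab9 promoter-luciferase reporter, 1500 cells per well in OP-MEM I with 10% FBS, treated with compound 24 hours at 37C. Luciferase activity read by luminescence after 10 minutes with Amplite reagent.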
# FLuc counter – inhibits or activates purified firefly luciferase, miR-21 counter-screen. P08659. purified FLuc, Km substrates, luminescence inhibition. Potency, µM (series often up to 57.5 µM), without a hit: at the highest dose activity change, negative = inhibition, usual class: inhibitors. actives 6.9% (n = 360,000);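 note: plate controls were vehicle for no effect and reference inhibitor for full effect; nearly all actives have a fitted effect of over 55% in size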
# Target sequence (P08659 whole entry, looked up): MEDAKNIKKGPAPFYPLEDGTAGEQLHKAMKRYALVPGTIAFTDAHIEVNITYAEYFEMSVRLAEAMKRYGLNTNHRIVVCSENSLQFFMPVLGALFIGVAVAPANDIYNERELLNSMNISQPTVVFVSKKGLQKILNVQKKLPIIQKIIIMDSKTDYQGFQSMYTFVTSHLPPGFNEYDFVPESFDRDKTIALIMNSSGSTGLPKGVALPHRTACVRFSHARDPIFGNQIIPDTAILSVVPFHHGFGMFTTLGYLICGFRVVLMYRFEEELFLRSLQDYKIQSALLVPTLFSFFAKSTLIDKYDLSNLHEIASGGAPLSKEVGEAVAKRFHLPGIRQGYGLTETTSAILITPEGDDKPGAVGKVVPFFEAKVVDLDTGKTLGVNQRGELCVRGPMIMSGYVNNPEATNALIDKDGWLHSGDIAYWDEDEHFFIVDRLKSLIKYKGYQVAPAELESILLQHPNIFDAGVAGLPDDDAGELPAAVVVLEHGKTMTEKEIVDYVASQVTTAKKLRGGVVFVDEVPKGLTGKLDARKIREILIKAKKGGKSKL
#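 Purified P. pyralis luciferase (10nM final) with 10uM D-luciferin and 10uM ATP (Km levels) in 50mM Tris acetate pH 7.5, 10mM Mg acetate, 0.01% Tween-20, 0.05% BSA; qHTS 6-point titration, ~60 µM downward; luminescence read.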
# SMN2 splice up – increases expression of the SMN2 splice variant. actives 2.8% (n = 210,000). Potency, µM (series often up to 46.1 µM), inactives show top-dose activity change, positive = activation, usual class: activators. HEK293 SMN2-luciferase splicing reporter, luminescence, 30-36 h. AID 1458; note: % of control where 0% means no effect; nearly all actives have a fitted effect of over 55% in size
#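 HEK293 cells carry an SMN2 minigene-luciferase reporter in which exon 7 inclusion puts luciferase in frame. Cells were seeded at 2000 cells/well, attached for 10-12 hours, then exposed to compounds for 30-36 hours at 37C before ONE-Glo luminescence.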
# ELG1 genotox – genotoxicity induction in ELG1-luciferase HEK293T cells. HEK293T ELG1-luciferase reporter, luminescence, 16 h. Potency, µM (series often up to 46 µM), without a hit: at the highest dose activity change, positive = activation, most hits filed as activators. actives 1.3% (n = 330,000). AID 504466; note: % of control where 0% means no effect; nearly all actives have a fitted effect of over 60% in size
#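 Luminescence read-out: rising ELG1-luciferase signal, reflecting elevated ELG1 protein under genetic stress, flags genotoxic compounds. Cells were treated for 16 hr at 37 °C before ONE-Glo detection.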
# NPC1 promoter act – activators of NPC1 promoter | Huh7 NPC1 promoter luciferase reporter, 24 h | Potency, µM (top dose mostly 9.22 µM), without a hit: top-dose activation, hits mostly activators | actives 2.4% (n = 320,000) | AID 485313; note: % of control where 0% means no effect; nearly all actives have a fitted effect of over 60% in size
#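 Huh7 cells stably carrying NPC1 promoter–luciferase, plated in Opti-MEM with 10% FBS for 2 h, were exposed to compound in DMSO for 24 h at 37 °C; luciferase reagent was added for 10 min and luminescence read.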
# The depositor's hits bear a star; ? = inconclusive; nt = no result shown. Hits are enriched below; roughly 7.5% of the tested compounds scored in any of these assays. Calls come from the whole dose curve; as a rule, active = well fitted curve in the direction sought with a large enough effect; inconclusive = small, poorly fitted or top-dose-only effect, or another doubt; inactive = no such curve, though single readings can be large; an effect the other way counts as inactive or inconclusive. Potency is the fitted concentration of half-maximal effect.
SMILES,Luc counter,Rab9 prom act,FLuc counter,SMN2 splice up,ELG1 genotox,NPC1 promoter act
Cc1ccn(-c2ccc(NC(=O)c3cccs3)cc2)n1,nt,0.631µM*,3.01µM*,nt,?,0.708µM*
O=C(N/N=C\C=C\c1ccc2c(c1)OCO2)c1ccc(F)cc1,0.6%,1.9%,?,-12.9%,-3.9%,9.2%
Cc1ccc(C(=O)c2cn(Cc3c(F)cccc3Cl)c3nc(C)ccc3c2=O)cc1,nt,nt,-11.9%,2.4%,nt,nt
COc1ccc(-c2csc(COC(=O)C(C)(C)C)n2)cc1,nt,?,2.39µM*,nt,5.7%,23.9%
Cc1ccc2nc(NC(=O)COC(=O)c3cccnc3)sc2c1,nt,nt,nt,nt,19.9%,nt
COC(=O)N1C(C2CC2)=Cc2ccccc2C1CC(C)=O (stereo not given),0.6%,nt,nt,1.4%,nt,nt
Cn1cc(CNCc2ccc(OC(F)(F)F)cc2)c(-c2ccc3c(c2)OCCO3)n1,-0.5%,-47.4%,1.1%,nt,-1.4%,-26.6%
Brc1ccc(-c2csc(N/N=C/c3ccco3)n2)cc1,1.2%,?,?,?,4.0%,?
CCn1c(SCC(=O)Nc2ccc(OCc3ccccc3)cc2)nnc1-c1ccco1,6.6%,-3.7%,15.1µM*,-31.6%,-8.6%,-4.1%
Cc1cc(NC(=O)c2cc(-c3ccc(C)c(C)c3)nc3ccccc23)no1,-9.0%,-1.2%,4.78µM*,5.4%,-8.9%,0.9%
Cc1ccnc(NC(=O)c2sc3ccccc3c2Cl)c1,-17.3%,0.316µM*,0.12µM*,3.16µM*,0.92µM*,0.1µM*
Cc1cc(NS(=O)(=O)c2ccc(Nc3nc(-c4ccc(O)cc4)cs3)cc2)no1,5.2%,-8.9%,23.9µM*,11.9%,0.1%,-19.9%
Cc1ccc2oc(C(=O)Nc3ccc(S(=O)(=O)Nc4onc(C)c4C)cc3)c(C)c2c1,nt,?,7.57µM*,nt,?,24.1%
Fc1ccc(-c2csc(Nc3ccccn3)n2)cc1,nt,3.16µM*,1.51µM*,nt,2.06µM*,3.55µM*
COC(=O)C1=C(c2ccccc2)c2ccccc2S(=O)(=O)N1CC(=O)Nc1cccc(C(C)=O)c1,nt,nt,-16.8%,-1.3%,nt,nt
COc1ccc(OC)c(CCNC(=O)CS(=O)(=O)Cc2nc(-c3cccc(Cl)c3)oc2C)c1,nt,nt,-14.6%,-23.6%,nt,nt
CS(=O)(=O)c1ccccc1C(=O)Nc1cccc(-c2nc3ccccc3o2)c1,nt,-1.1%,10.7µM*,nt,-5.6%,-3.8%
Cc1cc(N2CCOCC2)ccc1/C=C1/SC(=O)NC1=O,12.7%,?,15.1µM*,22.4µM*,?,?
N/C(=N\OC(=O)c1ccco1)c1ccc(Cl)cc1,-8.0%,?,23.9µM*,nt,7.3µM*,?
CCOc1ccccc1-c1cc(C(=O)N/N=C/c2ccc3c(c2)OCO3)c2ccccc2n1,-2.8%,1.9%,-15.8%,28.7%,2.3%,0.6%
Cc1ccc2c(=O)cc(C(=O)Nc3sc4c(c3C(=O)NCc3ccco3)CCC4)oc2c1,nt,nt,-2.2%,3.4%,nt,nt
COc1ccc(-c2noc(CSc3nc4ccccc4[nH]3)n2)cc1,nt,nt,1.7%,0.2%,nt,nt
CC1(N)CCC(C(C)(C)N)CC1 (stereo not given),nt,nt,nt,0.1%,nt,nt
CCn1c(-c2ccco2)nc2ccccc21,-15.1%,18.2%,19µM*,9.3%,28.4%,22.5%
O=C(Nc1ccc(OC(=O)c2cccs2)cc1)c1ccco1,?,9.7%,2.69µM*,19.0%,?,0.0%
SMILES,Luc counter,Rab9 prom act,FLuc counter,SMN2 splice up,ELG1 genotox,NPC1 promoter act
CC1CCc2c(sc(NC(=O)c3ccc(N4C(=O)CCC4=O)cc3)c2C(N)=O)C1 (stereo not given),nt,1.7%,9.53µM*,nt,-0.1%,-3.6%
Cc1ccc(S(=O)(=O)Nc2ccc(-c3cn4ccc(C)cc4n3)cc2)cc1,nt,12.1%,?,nt,-3.9%,-2.4%
Cc1nc(C)c(-c2ccc(SCc3ccccc3F)nn2)s1,nt,?,10.7µM*,nt,?,?
CCOc1ccccc1CNC(=O)CC(C)n1ccc(C)n1 (stereo not given),nt,nt,1.8%,nt,nt,nt
COc1ccc(CCNc2nc(-c3ccncc3)cs2)cc1OC,nt,0.0%,21.3µM*,nt,-4.3%,3.3%
COc1ccc(-c2nnc(Nc3ccc(CC(N)=O)cc3)c3ccccc23)cc1,-3.2%,-1.4%,-12.7%,-8.3%,1.6%,-0.5%
Nc1ncnc2c1ncn2[C@@H]1O[C@H](COP(=O)(O)OP(=O)(O)OC[C@H]2OC(O)[C@H](O)[C@@H]2O)[C@@H](O)[C@H]1O (stereo not given in full),nt,nt,nt,-7.2%,nt,nt
CN(C)c1ccc(/C=C/c2cccc[n+]2[O-])cc1,nt,2.51µM*,19µM*,nt,?,?
Cc1ccc2c(c1)cc(C(=O)NCc1ccc(F)cc1)n2C,nt,nt,-1.0%,nt,nt,nt
COc1ccccc1OCC(=O)Nc1ccc2c(c1)OCO2,nt,21.4%,15.1µM*,nt,25.0%,?
Cc1sc(N/N=C/c2cccnc2)nc1-c1ccccc1,-9.5%,4.2%,16.9µM*,?,-1.0%,-2.3%
O=C(O)CCN1C(=O)/C(=C\c2cccc(OCC(=O)Nc3ccc(Cl)cc3)c2)SC1=S,nt,28.8%,16.9µM*,nt,1.8%,27.2%
COc1ccc(C(=O)c2cn(Cc3ccc(F)cc3)c3c(F)cc(F)cc3c2=O)cc1,nt,nt,-0.3%,2.6%,nt,nt
N/C(=N\OC(=O)COc1cc(Cl)c(Cl)cc1Cl)c1ccncc1,3.0%,?,13.5µM*,14.1µM*,18.3µM*,?
Cn1c(=O)c2nc(SCC(=O)Nc3cc(Cl)ccc3Cl)n(C)c2n(C)c1=O,nt,nt,-5.4%,nt,nt,nt
O=C(N/N=C\c1cn(-c2ccccc2)nc1-c1ccccc1)c1ccc(Br)o1,-9.1%,13.5%,?,-78.6%,-20.7%,0.0%
COC(=O)c1ccc(/C=N/n2cnnc2)cc1,-1.4%,8.2%,-0.8%,-9.2%,-0.5%,3.5%
Cc1csc(SCC(=O)Nc2ccc(C)c(F)c2)n1,nt,16.9%,nt,nt,3.0%,8.7%
Cc1ccc2cc(NC(=O)c3ccccc3)ccc2n1,nt,0.398µM*,1.9µM*,nt,1.83µM*,0.562µM*
CC(C)C(NS(=O)(=O)c1ccc2c(c1)oc(=O)n2C)C(=O)NCc1ccccc1 (stereo not given),nt,nt,4.2%,-0.8%,nt,nt
COc1ccc2nc(NC(=O)CSc3n[nH]c(N)n3)sc2c1,nt,?,9.53µM*,nt,14.6µM*,?
CCC(C)(C)NC(=O)C(c1ccc(OC)cc1)N(Cc1cccs1)C(=O)CCC(=O)Nc1cc(C)on1 (stereo not given),0.3%,0.631µM*,2.4%,-12.2%,-5.3%,-6.1%
COc1ccc(OC)c(N(CC(=O)N2CCN(Cc3ccccc3)CC2)S(C)(=O)=O)c1,nt,-0.7%,6.6%,nt,2.8%,0.2%
O=C(c1cccc([N+](=O)[O-])c1)N1CCN(CCc2ccncc2)CC1,nt,nt,-1.2%,nt,nt,nt
CCc1cccc2c(C(=O)COC(=O)c3nn(C)c(=O)c4ccccc34)c[nH]c12,-1.1%,-1.0%,13.5µM*,-2.5%,-19.2%,-1.9%
Cc1nc(NC(=O)c2ccccc2)sc1-c1csc(NCc2ccco2)n1,-8.0%,-0.6%,13.5µM*,-10.9%,-0.9%,2.2%
CC1CCC(NC(=O)COC(=O)c2ccco2)CC1 (stereo not given),nt,-2.4%,23.9µM*,nt,-4.3%,0.8%
